HP1b chromo inh: blocks HP1-beta chromodomain binding to methylated histone tails; 0.56% of 390,000 active; AID 540317; Potency, µM (top dose mostly 114 µM), inactives show top-dose activity change, negative = inhibition, hits mostly inhibitors; P83916; AlphaScreen HP1-beta / biotin-H3K9me3 peptide binding; also: nearly all actives have a fitted effect of over 70% in size
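Compound inhibition of the preformed complex between 50 nM HP1-beta and 50 nM biotinylated H3K9me3 peptide was read by AlphaScreen. Buffer was PBS pH 7.4 with 0.01% Tween-20. Incubations ran 30 min at room temperature, with 10 ug/mL donor/acceptor beads.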
BAZ2B block: BAZ2B (human) inhibition; Q9UIF8; AlphaScreen BAZ2B-H3K14Ac peptide displacement; Potency, µM (series often up to 114 µM), for inactives: at the highest dose activity change, negative = inhibition, usual class: inhibitors; 4.4% of 360,000 active; also: % is scaled to controls: 0 for no effect and ±100 for the full control effect; nearly all actives have a fitted effect of over 60% in size
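Multi-concentration screen (max 110 uM) measuring displacement of acetylated histone H3 peptide from BAZ2B by AlphaScreen, using 50 nM protein, 50 nM peptide and 10 ug/mL streptavidin donor plus Ni-chelate acceptor beads.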
G9a inh: inhibitors of human histone lysine methyltransferase G9a | 8.8% of 350,000 active | AID 504332 | G9a H3K9 monomethylation, AlphaScreen, 2 h | Potency, µM (series often up to 102 µM), without a hit: top-dose activity, negative = inhibition, most hits filed as inhibitors; also: % is scaled to controls: 0 for no effect and ±100 for the full control effect; nearly all actives have a fitted effect of over 75% in size
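Enzyme 20 nM + cpd, 15 min RT; add b-H3K9 pep 500 nM / SAM 20 uM; 2 h RT; anti-H3K9me1 Ab 0.5 ug/mL + SA donor / anti-rabbit acceptor beads 20 ug/mL each, 10 min; AlphaScreen read.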
JMJD2A Tudor inh: JMJD2A Tudor domain (human) inhibition | O75164 | AlphaScreen JMJD2A-Tudor / H3K4me3 peptide binding | Potency, µM (top dose mostly 114 µM), for inactives: at the top dose activity change, negative = inhibition, actives largely listed as inhibitors | 4.4% of 390,000 active | AID 504339; also: % is scaled to controls: 0 for no effect and ±100 for the full control effect; nearly all actives have a fitted effect of over 50% in size
L3MBTL1 inh: blocks human L3MBTL1. Potency, µM (series often up to 57.1 µM), inactives show at the highest dose activity, negative = inhibition, actives largely listed as inhibitors. 0.66% of 230,000 active. AlphaScreen L3MBTL1–H3K9me1 peptide binding; also: % is scaled to controls: 0 for no effect and ±100 for the full control effect; nearly all actives have a fitted effect of over 60% in size
Target sequence (Q9Y468 whole entry, looked up): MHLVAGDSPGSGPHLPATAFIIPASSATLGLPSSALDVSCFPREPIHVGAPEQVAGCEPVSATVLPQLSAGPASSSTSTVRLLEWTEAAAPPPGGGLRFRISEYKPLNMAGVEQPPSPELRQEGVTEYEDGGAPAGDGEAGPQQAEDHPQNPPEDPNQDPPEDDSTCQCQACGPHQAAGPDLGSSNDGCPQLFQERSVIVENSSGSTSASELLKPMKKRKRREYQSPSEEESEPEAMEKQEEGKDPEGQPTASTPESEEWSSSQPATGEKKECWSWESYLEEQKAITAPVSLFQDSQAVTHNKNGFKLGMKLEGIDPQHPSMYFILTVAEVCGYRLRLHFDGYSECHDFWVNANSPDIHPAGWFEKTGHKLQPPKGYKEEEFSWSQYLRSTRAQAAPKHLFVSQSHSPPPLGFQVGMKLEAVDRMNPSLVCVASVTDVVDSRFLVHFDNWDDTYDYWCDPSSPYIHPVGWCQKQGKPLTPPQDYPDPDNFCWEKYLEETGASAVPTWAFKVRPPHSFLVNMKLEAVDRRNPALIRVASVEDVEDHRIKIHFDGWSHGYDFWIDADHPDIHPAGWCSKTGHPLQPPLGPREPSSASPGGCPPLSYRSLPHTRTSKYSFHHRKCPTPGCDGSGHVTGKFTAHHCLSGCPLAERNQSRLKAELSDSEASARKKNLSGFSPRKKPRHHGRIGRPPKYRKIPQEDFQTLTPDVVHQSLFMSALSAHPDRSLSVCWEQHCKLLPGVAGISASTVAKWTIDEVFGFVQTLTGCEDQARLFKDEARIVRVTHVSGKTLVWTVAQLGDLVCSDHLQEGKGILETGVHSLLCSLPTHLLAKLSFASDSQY
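Read-out is AlphaScreen signal from streptavidin donor and nickel chelate acceptor beads (10 ug/mL final each) bridging L3MBTL1 (50 nM) and biotinylated K9-monomethylated H3(1-15) peptide (75 nM), after 30 min compound exposure at room temperature.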
An asterisk follows results filed as active; ? = inconclusive; / = no result shown; [ ] = another dose, or the depositor's remark. In the library only some 11% were active in any assay of this set; here they are far more common. Calls follow the shape of the dose curve; as a rule, active = well fitted inhibition curve with a large enough effect; inconclusive = small, poorly fitted or top-dose-only effect; inactive = no such curve, though single readings can be large or run the other way. Potency is read from the fitted curve at half-maximal effect.

SMILES | HP1b chromo inh | BAZ2B block | G9a inh | JMJD2A Tudor inh | L3MBTL1 inh
C/C(N)=C(/C#N)C(=O)CSc1nc2ccccc2[nH]1 | ? | ? | ? | 79µM* | /
CCOC(=O)N1CCN(CCC(=O)Nc2cccc(F)c2)CC1 | 25% | -25% | -13%[59 µM] | -8% | /
CCOc1ccc(-n2c(C)c(C(=O)OC)c3cc(O)ccc32)cc1 | 3% | ? | / | -24% | /
Cc1ccc(CNC(=O)c2sc3ccc(S(=O)(=O)N4CCCCC4)cc3c2N)cc1 | / | 0% | 45µM* | / | -6%
Cc1cc(C)c2c(=O)c3c(oc2c1)C(=O)N(Cc1ccc(F)cc1)C3c1cccc(O)c1 (stereo not given) | 1% | -24% | -52%[59 µM] | -35% | /
COc1ccc(/C=C/C(=O)c2ccc3ccccc3c2O)cc1CN1CCOCC1 | ? | 14µM* | 6.3µM* | ? | -5%
COc1ccc2c(c1)CC(C(=O)Nc1cc(Cl)ccc1C)CO2 (stereo not given) | 32%[57 µM] | 3% | 3%[59 µM] | 4% | /
Cc1ccc(-n2c(SCC(=O)NCc3ccco3)nc3c(sc4ccccc43)c2=O)cc1 | 40% | -22% | 11%[59 µM] | -14% | -9%
COc1ccccc1NC(=O)Cn1c(O)c(N=NC(=O)c2ccccc2O)c2ccccc21 | 17% | 56µM* | 45µM* | -35% | 3%
C=C1c2cccc(O)c2C(=O)C2C(=O)[C@]3(O)C(=O)C(C(N)=O)C(=O)[C@@H](N(C)C)[C@@H]3[C@@H](O)[C@H]12 (stereo not given in full) | ? | / | / | 3.2µM* | 0.89µM*
CCc1ccc(OCCCn2c(CCNC(=O)C3CCCCC3)nc3ccccc32)cc1 | 20%[57 µM] | / | / | -16%[57.1 µM] | /
Cc1ccc(N(Cc2cc3ccccc3[nH]c2=O)C(=O)c2cccc(Cl)c2)cc1 | -8% | -8% | ? | -27% | /
COC(=O)c1ccccc1NC(=O)c1noc2c1CSc1ccccc1-2 | 80% | 40% | ? | 25% | /
Cc1n[nH]c(=S)n(NC(=O)CC(=O)Nn2c(=S)[nH]nc(C)c2=O)c1=O | 42% | 40µM* | 0% | 79µM* | ?
CNS(=O)(=O)c1cn(CC(=O)N2CCN(c3ccccc3F)CC2)cc1S(=O)(=O)NC | 10% | -34% | ? | -8% | /
COc1cccc(CN2CCN(C(=O)c3ccco3)CC2)c1OC | 45µM* | / | / | 5.6µM* | /
CCN(CCCn1c(=S)[nH]c2ncccc2c1=O)c1ccccc1 | 9% | -31% | 1% | -25% | -6%
O=C(NCC(=O)N(CCc1ccccc1)C(C(=O)NC1CCCCC1)c1ccncc1)c1ccco1 (stereo not given) | 38% | 6% | 40µM* | -9% | 4%
CC(=O)c1ccc(NC(=O)c2ccc(-c3nc(COc4ccc(C)cc4)c(C)o3)cc2)cc1 | 45µM* | -21% | ? | -9% | /
CCCn1c(SCC(=O)N2c3ccc(F)cc3CCC2C)nnc1-c1ccccn1 (stereo not given) | ? | 5% | -12%[59 µM] | 71µM* | -13%
CCC(=O)N1c2ccccc2CC1C(=O)NCc1cc(Br)ccc1OC (stereo not given) | 37% | 1% | 22%[59 µM] | -15% | /
O=C(O)COc1ccc(/C=N/NC(=O)C2CCCN2S(=O)(=O)c2ccc(Cl)cc2)cc1 (stereo not given) | 31% | 3% | 45µM* | -6% | /
O=C(OCC(=O)N1CCc2ccccc21)c1c2c(nc3ccccc13)CCCC2 | 27% | -21% | ? | -23% | -10%
COc1ccccc1NC(=O)CSc1ccc(-c2ccccn2)nn1 | 23% | 3.2µM* | 3% | 3.5µM* | /
CCOC(=O)c1ccc(NC(=O)Cc2ccc(-n3c(CC)nc4cccnc43)cc2)cc1 | 21% | -17% | -8%[59 µM] | -10% | /
SMILES | HP1b chromo inh | BAZ2B block | G9a inh | JMJD2A Tudor inh | L3MBTL1 inh
Clc1ccc(C2=NCCN2)cc1 | 32% | ? | 5%[59 µM] | -9% | -8%
CC1Cc2ccccc2N1C(=O)COC(=O)c1c2c(nc3ccccc13)CCCCC2 (stereo not given) | ? | -33% | 2µM* | -17% | -3%
COc1ccc(C[C@H]2CN3C(=NC[C@@H]3C(C)C)N2C[C@H](C)NC(=O)c2ccc(C)c(Br)c2)cc1 | 8% | -36% | ? | -30% | -8%
Cc1ccc(/C=N/Nc2nncn2N)cc1 | 75% | -6% | 5%[2.33 µM] | -12% | /
O=C(CCNS(=O)(=O)c1ccc2c(c1)CCCC(=O)N2)Nc1cccc(Cl)c1 | -1% | 5%[57.1 µM] | -2%[59 µM] | -24% | /
CC(C)(C)c1ccc(OCC(=O)NC(Cc2c[nH]c3ccccc23)C(=O)O)cc1 (stereo not given) | 28% | ? | ? | -30% | /
COc1ccc(-c2nc(=S)[nH][nH]2)cc1 | 79µM* | 6% | 1.8µM* | 2.5µM* | 4%
COC(=O)c1cc(NC(=O)c2ccccc2)c(=O)oc1C/C=N\OCc1ccc(Cl)cc1Cl | 0% | -9% | 40µM* | -30% | /
CCc1nnc(SC(CC)C(=O)Nc2cccc(OC)c2)c2cc3oc(C)cc3n12 (stereo not given) | 8% | -36% | ? | -12% | /
CCCCn1c(N)c(N(CCOC)C(=O)c2cccc(-n3cnnn3)c2)c(=O)[nH]c1=O | 28% | -6% | ? | -4% | -2%
COc1cc(/C=N/n2c(COc3ccccc3)n[nH]c2=S)cc(OC)c1OC(C)=O | 4% | -3% | 10µM* | ? | /
O=C(CSc1nc2ccccc2[nH]1)NCc1ccc2c(c1)OCO2 | 15% | -9% | 25µM* | -2% | -7%
O=c1/c(=C/c2ccc(O)c([N+](=O)[O-])c2)sc2nc3ccccc3n12 | ? | ? | ? | 45µM* | -9%
Cc1nc(CNS(=O)(=O)c2cccc(F)c2)cs1 | 26% | -35% | ? | -21% | -2%
Cc1ccc(C(=O)N2CCN(c3ccc(NC(=O)COc4ccccc4C)cc3)CC2)cc1 | -17% | 35µM* | 40µM* | ? | -9%[11.4 µM]
O=C(CSc1ncccn1)Nc1ccc2[nH]c(=O)[nH]c2c1 | 26% | 9% | 14µM* | -6% | 3%
Cc1c(O)ccc2c(CN3CCN(Cc4ccccc4)CC3)cc(=O)oc12 | 25% | 2% | -13% | -22% | /
O=C(COc1ccccc1)NC(NC(=S)Nc1ccccc1C(=O)O)C(Cl)(Cl)Cl (stereo not given) | ? | -8% | ? | 32µM* | -2%
Cn1c(/N=C/c2ccccc2[N+](=O)[O-])nc2ccccc21 | 32% | 8% | 79µM* | -9% | -2%
O=C(O)c1cc([N+](=O)[O-])c(NCc2cccnc2)c([N+](=O)[O-])c1 | 8% | ? | 45µM* | 2% | 22%

Screens deposited in PubChem by National Center for Advancing Translational Sciences (NCATS).
